A selection: hits, their analogues and other compounds. The true share with any hit is near 0.84%.
PPARg SRC-3 ag: PPARgamma agonists recruiting SRC-3 coactivator, primary screen, biochemical; AID 731, 2007; biochemical PPARgamma/SRC-3 coactivator recruitment assay; Peroxisome proliferator-activated receptor gamma (Homo sapiens), P37231; activation, % at 8 µM; 200,000 compounds, 0.26% hits; in the data active = activation above about 23%;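 note: 0% = DMSO and 100% = reference agonist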
Target sequence (P37231 whole entry, looked up): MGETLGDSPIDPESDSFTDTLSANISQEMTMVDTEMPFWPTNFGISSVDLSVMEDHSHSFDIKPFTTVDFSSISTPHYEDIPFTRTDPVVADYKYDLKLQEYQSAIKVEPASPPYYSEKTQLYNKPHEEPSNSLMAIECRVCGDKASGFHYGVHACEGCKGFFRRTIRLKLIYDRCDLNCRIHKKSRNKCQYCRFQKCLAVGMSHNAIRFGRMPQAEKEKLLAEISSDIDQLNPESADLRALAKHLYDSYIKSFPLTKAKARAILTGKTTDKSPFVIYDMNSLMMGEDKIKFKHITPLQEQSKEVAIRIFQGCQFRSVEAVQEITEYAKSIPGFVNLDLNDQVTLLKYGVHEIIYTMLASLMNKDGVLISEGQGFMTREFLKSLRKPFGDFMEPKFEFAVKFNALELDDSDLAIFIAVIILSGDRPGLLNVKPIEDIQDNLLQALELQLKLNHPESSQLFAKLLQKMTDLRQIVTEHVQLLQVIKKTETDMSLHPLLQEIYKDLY
SRC3 TRFRET art: TR-FRET detection interference compounds, artefact control for PPARgamma SRC-3 recruitment agonists, biochemical, TR-FRET ratio; TR-FRET artefact counter-screen, PPARgamma/SRC-3 format; stronger effect = higher value; TR-FRET ratio at 8 µM; 99,000 compounds, 0.39% hits; AID 1048, 2008; in the data active = TR-FRET ratio above about 2000
PPARg SRC2 recr: agonists of PPARg-SRC-2 recruitment, primary screen, biochemical, HTS; Peroxisome proliferator-activated receptor gamma (Homo sapiens), P37231; PPARgamma LBD-SRC-2 recruitment; activation, % at 8 µM; 200,000 compounds, 0.34% hits; AID 1032, 2008;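 note: 0% = vehicle and 100% = reference agonist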
TR-FRET SRC-2 ct: TR-FRET signal artefacts, primary screen, artefact control for PPARgamma SRC-2 agonist project, biochemical; TR-FRET artefact counter-screen; stronger effect = higher value; TR-FRET ratio at 8 µM; 200,000 compounds, 0.4% hits; AID 1049, 2008; in the data active = TR-FRET ratio above about 2000
SRC1 TRFRET art: TR-FRET detection interference compounds, primary screen, artefact control for PPARgamma SRC-1 recruitment agonists, biochemical, TR-FRET emission ratio. TR-FRET ratio at 8 µM. 99,000 compounds, 0.34% hits. TR-FRET detection artefact counter-screen; stronger effect = higher value. AID 1051, 2008; in the data active = TR-FRET ratio above about 2300
PPARg SRC-1 ag: PPARgamma agonists recruiting SRC-1 coactivator, primary screen, biochemical; Peroxisome proliferator-activated receptor gamma (Homo sapiens), P37231; PPARgamma-SRC-1 coactivator recruitment biochemical assay; activation, % at 8 µM; 200,000 compounds, 0.41% hits; in the data active = activation above about 19%;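 note: 0% = DMSO and 100% = reference agonist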
PPARg SRC2 ag: agonists of PPARgamma SRC-2 coactivator recruitment, confirmation, biochemical, HTS; shares compounds with PPARg SRC-3 ag; biochemical SRC-2 recruitment by PPARgamma; activation, % at 8 µM; 790 compounds, 52% hits;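 note: 0% = vehicle alone and 100% = reference agonist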
PPARg SRC1 ag: PPARgamma agonists recruiting SRC-1 coactivator, confirmation, biochemical; PPARgamma–SRC-1 coactivator recruitment biochemical assay; AID 1300, 2008; shares compounds with PPARg SRC-3 ag; 790 compounds, 43% hits; activation, % at 8 µM; in the data active = activation above about 20%;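 note: 0% = vehicle wells and 100% = reference agonist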
PPARg SRC3 ag: PPARgamma-driven SRC-3 coactivator recruitment agonists, confirmation, biochemical; biochemical PPARgamma-SRC-3 coactivator recruitment, agonist mode; activation, % at 8 µM; AID 1301, 2008; shares compounds with PPARg SRC-3 ag; 790 compounds, 29% hits; in the data active = activation above about 24%;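 note: 0% = vehicle wells and 100% = reference agonist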
Numbers without * were called inactive; x = no result given. Cut-off read from the data, not from the text of the source, unless noted: active = activation above about 22%; inactive = the rest.

SMILES	PPARg SRC-3 ag	SRC3 TRFRET art	PPARg SRC2 recr	TR-FRET SRC-2 ct	SRC1 TRFRET art	PPARg SRC-1 ag	PPARg SRC2 ag	PPARg SRC1 ag	PPARg SRC3 ag
O=C(Nc1cccnc1)c1sc(Nc2ccccc2F)nc1-c1ccccc1	30.5*	3407*	48.1*	3029*	3447*	50.1*	68.3*	50.3*	45.5*
O=C(C1=C(O)C(=O)N(CCCN2CCOCC2)C1c1ccccn1)c1cc2ccccc2o1 (stereo unspecified)	35.4*	x	25.2*	1804	x	20.9*	16.6	12.2	9.0
Cc1ccc2nc(NC(=O)CSc3ncnc4c3oc3ccccc34)sc2c1	14.0	x	9.7	1748	x	30.4*	32.7*	22.3*	18.9
Fc1ccc2nc(N3CCOCC3)sc2c1	-1.2	1374	0.9	1359	1733	0.4	x	x	x
S=c1[nH]nc(-c2cccc(Br)c2)o1	150.2*	x	108.0*	4187*	x	93.8*	68.1*	48.1*	47.9*
COc1ccccc1-c1n[nH]c(=S)o1	58.7*	x	48.1*	2562*	x	36.1*	45.7*	34.8*	30.5*
Cc1sc(NC(=S)Nc2ccc(F)cc2)c(C(N)=O)c1C	12.0	2013	17.2	1942	2290	25.2*	26.5*	16.5	15.4
O=Cc1ccc(OCC(=O)Nc2ccccc2C(F)(F)F)cc1	-2.0	1600	0.8	1384	1732	-4.2	x	x	x
O=C1NC2(CCCC2)N=C1c1ccc(Cl)cc1	-8.2	x	-1.9	1415	x	3.5	x	x	x
CSC1=NSC2=NC(=O)/C(=C\c3coc4ccccc4c3=O)C(=N)N12	28.5*	1493	14.8	1437	1656	24.6*	9.2	9.7	21.7
NC(=O)c1sc2nc(-c3ccco3)ccc2c1N	30.1*	x	17.5	1756	x	18.5	13.7	16.5	9.5
CS(=O)(=O)c1ccccc1-c1nnc(-c2ccc(Cl)cc2)o1	1.5	1694	-2.8	1576	1928	0.7	x	x	x
COc1cccc(C2C=C(c3ccc(Br)s3)Nc3ncnn32)c1OC (stereo unspecified)	16.8	2570*	26.6*	2137*	3079*	32.8*	57.1*	48.0*	36.2*
N#Cc1c(-c2ccccc2Cl)cc(-c2ccccc2)[nH]c1=S	6.0	1776	2.9	1570	1755	8.4	x	x	x
CCCCOC(=O)C(C)Nc1n[nH]c(=S)[nH]c1=O (stereo unspecified)	26.0*	x	21.1	1892	x	13.5	27.2*	26.6*	16.3
O=C1CC2c3ccccc3C1C1C(=O)N(CCO)C(=O)C21 (stereo unspecified)	8.9	1516	8.4	1617	1782	5.9	x	x	x
Cc1cc(C)nc(-n2nc(C)cc2NC(=O)CN2CCCC(C)C2)n1 (stereo unspecified)	12.7	x	15.2	1531	x	19.9*	4.5	3.5	1.7
CCC(C)C(NC(=O)OCc1ccccc1)C(=O)NC(Cc1ccc(O)cc1)C(=O)OC (stereo unspecified)	0.3	1522	-4.2	1751	1733	8.1	x	x	x
COc1cc(-c2nc(-c3ccccc3)c(-c3cccs3)[nH]2)cc(OC)c1OC	0.7	x	9.6	1650	x	6.7	x	x	x
O=C(NCC(=O)N1CC(O)CC1C(=O)N1CCCC1C(=O)OCc1ccccc1)OCc1ccccc1 (stereo unspecified)	-1.1	1456	2.7	1557	1391	-5.0	x	x	x
CCCc1nnc(SCC(=O)N2CCCC2)n1Cc1ccco1	0.1	1458	-0.6	1517	1876	0.3	x	x	x
CSc1oc(-c2ccccc2)nc1S(=O)(=O)c1ccc(C)cc1	15.8	2062*	26.0*	1843	2106	16.5	25.1*	20.3*	17.7
COC(=O)c1ccc2c(=O)n(-c3ccccc3)c(=S)[nH]c2c1	-0.3	1579	0.3	1472	1949	0.8	x	x	x
CCCC(C)NC(=O)c1ccc(OCc2ccc(Cl)cc2)c(OC)c1 (stereo unspecified)	57.0*	1723	23.1*	1657	2154	62.2*	30.9*	55.6*	48.1*
O=C(O)c1cc(-c2ccc(Cl)s2)nc2ccccc12	21.9	2388*	38.9*	2455*	3037*	37.2*	49.9*	35.0*	32.9*
SMILES	PPARg SRC-3 ag	SRC3 TRFRET art	PPARg SRC2 recr	TR-FRET SRC-2 ct	SRC1 TRFRET art	PPARg SRC-1 ag	PPARg SRC2 ag	PPARg SRC1 ag	PPARg SRC3 ag
CNc1ncnc2sc(-c3ccccc3)cc12	-0.3	1461	-4.7	1590	2133	-1.9	x	x	x
COC(=O)c1ccc2nc(NC(=O)C(C)(C)C)sc2c1	5.4	1523	1.8	1681	1915	1.2	x	x	x
CCOc1ccccc1N1CCN(c2nc(N)c(C#N)c(CC#N)c2C#N)CC1	29.4*	x	16.4	1666	x	7.9	2.6	1.4	1.7
Cc1nc2ccc3nc(NC(=O)c4ccc5c(c4)OCCO5)sc3c2s1	156.8*	x	17.1	2067*	x	116.6*	92.0*	70.8*	58.1*
C/C(=N/NS(=O)(=O)c1ccc(Cl)cc1)c1cccc(NC(=O)c2ccc(Cl)cc2Cl)c1	-0.8	x	23.9*	1666	x	17.9	6.8	7.7	5.1
CC(NCC(O)COCCC12CC3CC(CC(C3)C1)C2)c1ccccc1 (stereo unspecified)	-1.3	1682	6.8	1501	2013	-11.7	x	x	x
CCOCCCn1c(SCC(=O)NCc2ccc3c(c2)OCO3)nc2ccccc2c1=O	4.6	1553	-0.8	1620	1990	9.7	x	x	x
COc1cc(C2C(C(C)=O)=C(O)C(=O)N2CCN(C)C)ccc1O (stereo unspecified)	-1.4	x	1.9	1429	x	6.3	x	x	x
COc1ccc(-c2cn3c(C)c(C(=O)Nc4cc(NC(C)=O)ccc4OC)sc3n2)cc1	46.8*	x	39.0*	2510*	x	23.2*	41.1*	33.8*	25.0*
CCCCOC(=O)CNc1n[nH]c(=S)[nH]c1=O	95.1*	x	66.2*	2722*	x	47.9*	80.2*	61.5*	54.7*
N#CC1=C2SCN(c3ccccc3)CN2C(=O)CC1c1c(Cl)cccc1Cl (stereo unspecified)	6.3	x	2.0	1514	x	-3.5	x	x	x
O=C(N/N=C/c1ccc(N2CCOCC2)o1)c1cccc(C(F)(F)F)c1	12.7	x	23.6*	1609	x	11.7	5.6	3.8	3.9
O=C1c2ccccc2CC1Sc1nnc(-c2ccncc2)o1 (stereo unspecified)	-4.2	x	0.8	1537	x	-8.8	x	x	x
